Screening results as filed in PubChem BioAssay.
hcDAF-12 act: H. contortus DAF-12 nuclear receptor activators, primary screen, cell-based, luminescence, HEK293, lit1-tk-luc reporter. 370,000 tested, 1.4% active. HEK293 hcDAF-12 lit1-tk-luc reporter; 0% DMSO, 100% Δ7-dafachronic acid. AID 652067, 2013. activation, % at 6.8 µM;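 active = activation above the mean of all tested compounds plus 3 SD, cut at about 5.5% in these data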
DAX1 inh-1: DAX1 (NR0B1) inhibitors on StAR promoter, primary screen, cell-based, luminescence, SF-1 (NR5A1), full-length DAX-1 | inhibition, % at 6.8 µM | HEK293T StAR-luciferase reporter, SF-1/DAX-1 repression relief | 370,000 tested, 1.1% active;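 active = inhibition above the mean over all tested compounds plus 3 SD, cut at about 3.6% in these data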;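 also: higher inhibition means more luminescence from relief of DAX-1 repression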
hgDAF-12 ag: H. glycines DAF-12 receptor agonists, primary screen, cell-based, luminescence, HEK293, GAL4 fusion, UAS-luciferase | activation, % at 6.8 µM | HEK293 GAL4-hgDAF12 UAS-luciferase reporter, agonist luminescence; normalized to butyrate control | Nuclear hormone receptor DAF-12 (Heterodera glycines), GAL4 fusion | 370,000 tested, 1.8% active;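 active = activation above a cutoff set at the mean of all screened compounds plus 3 SD, cut at about 10% in these data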
AHR activator: AHR activators, primary screen, cell-based, luminescence, luciferase reporter, human. AID 2796, 2010. Aryl hydrocarbon receptor (Homo sapiens), P35869. AHR-responsive luciferase reporter cells. 320,000 tested, 2.5% active. activation, % at 5 µM; in the data active = activation above about 47%
Target sequence (P35869 whole entry, looked up): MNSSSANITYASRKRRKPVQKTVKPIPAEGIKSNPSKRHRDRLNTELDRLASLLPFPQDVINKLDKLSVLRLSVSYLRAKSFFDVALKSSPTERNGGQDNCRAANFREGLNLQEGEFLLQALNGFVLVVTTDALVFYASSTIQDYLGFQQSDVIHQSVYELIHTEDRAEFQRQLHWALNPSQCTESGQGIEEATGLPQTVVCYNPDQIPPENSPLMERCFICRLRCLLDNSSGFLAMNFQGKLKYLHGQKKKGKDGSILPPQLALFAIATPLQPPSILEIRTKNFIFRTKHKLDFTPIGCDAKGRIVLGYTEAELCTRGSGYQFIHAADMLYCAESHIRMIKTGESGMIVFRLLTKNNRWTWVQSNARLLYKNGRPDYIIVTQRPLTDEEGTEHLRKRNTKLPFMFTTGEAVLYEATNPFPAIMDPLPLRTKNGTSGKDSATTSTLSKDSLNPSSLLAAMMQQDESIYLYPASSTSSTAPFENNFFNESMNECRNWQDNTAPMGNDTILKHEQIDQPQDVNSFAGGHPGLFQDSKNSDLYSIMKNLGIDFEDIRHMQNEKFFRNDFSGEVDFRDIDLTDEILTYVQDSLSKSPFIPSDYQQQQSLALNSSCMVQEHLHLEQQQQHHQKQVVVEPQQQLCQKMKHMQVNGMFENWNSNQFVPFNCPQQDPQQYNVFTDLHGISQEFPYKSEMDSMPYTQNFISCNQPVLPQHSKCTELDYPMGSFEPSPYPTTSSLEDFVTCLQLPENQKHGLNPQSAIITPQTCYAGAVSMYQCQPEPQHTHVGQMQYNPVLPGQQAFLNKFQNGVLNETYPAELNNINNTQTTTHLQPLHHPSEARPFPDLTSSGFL
ssDAF-12 act: S. stercoralis DAF-12 nuclear receptor activators, primary screen, cell-based, luminescence, HEK293, GRIP1 co-expression, lit1-tk-luc. HEK293 ssDAF-12/GRIP1 lit1-tk-luc reporter; % of 3 µM dafachronic acid response. activation, % at 6.8 µM. 370,000 tested, 1% active. AID 652126, 2013;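 active = activation above the mean over all tested compounds plus 3 SD, cut at about 0.9% in these data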
DAX1 inh-2: DAX1 (NR0B1) inhibitors, primary screen, cell-based, HEK293, Gal4-DAX1, luciferase luminescence; Nuclear receptor subfamily 0 group B member 1 (Homo sapiens), P51843; HEK293 Gal4-DAX1 luciferase reporter; inhibition, % at 6.75 µM; 340,000 tested, 0.99% active; AID 504766, 2011;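 active = inhibition above the mean over all tested compounds plus 3 SD, cut at about 4.2% in these data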;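 also: inhibition shows as a rise in luminescence from relieved DAX1 repression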
Hits are given with their value; i = inactive; nt = no result shown. This is a sample that favours compounds with a hit; in the whole collection about 5.7% have one here.

SMILES	hcDAF-12 act	DAX1 inh-1	hgDAF-12 ag	AHR activator	ssDAF-12 act	DAX1 inh-2
CC(C(=O)OCc1nnc(-c2ccccc2)o1)N1C(=O)C2CCCCC2C1=O (configuration not stated)	i	i	i	i	i	i
Cc1ccccc1OCCN1C(=O)c2ccccc2C1=O	i	i	i	i	i	i
N#CC1=C2SCN(Cc3ccccc3)CN2C(=O)CC1c1ccccc1F (configuration not stated)	nt	nt	nt	i	nt	i
CCN(Cc1nc(-c2ccc(OC)cc2)no1)C(=O)c1ccc2c(c1)OCO2	i	i	i	i	i	i
C=CCOc1c(Br)cc(CNc2ccc(NC(=O)CCC)cc2)cc1OCC	i	i	i	i	i	i
Cc1cccc(NC(=O)CN2C(=O)S/C(=C\C(=O)Nc3ccc(Cl)cc3)C2=O)c1	i	i	i	i	i	i
COn1c(C)c(C(C)=O)c2c3no[n+]([O-])c3ccc21	i	i	i	i	i	i
Oc1ccc(-c2cccc(-c3ccc(O)cc3)n2)cc1	i	i	i	i	i	i
COc1ccccc1N=Nc1c(C)[nH][nH]c1=O	i	i	i	i	i	i
Nc1ncc(Br)cc1S(=O)(=O)Nc1ccccc1F	i	i	i	i	i	i
Cc1nc(SCc2ccccc2)nc2c1CCC2	i	i	11	i	i	i
O=C(NCc1ccc2c(c1)OCO2)c1ccncc1	i	i	i	i	i	i
Nc1[nH]c(C(=O)c2ccccc2)c(-c2ccccc2C(F)(F)F)c1C(=O)NCc1ccc(F)cc1	i	i	i	nt	i	nt
O=C(NC(=S)Nc1ccc(Br)cn1)c1cccnc1	i	i	i	i	i	i
COc1ccc(C(=O)NN=C(Cc2ccccc2)Cc2ccccc2)cc1OC	i	i	i	i	i	i
O=C(Nc1ccc(Cl)c(Cl)c1)O/N=C/c1ccncc1	i	i	i	i	i	i
COc1ccc(-c2nc3ccc(N4CCN(C)CC4)cc3c(=O)[nH]2)cc1	i	i	i	56.4	i	5.0
CCCc1nc2sc3c(c2c(=O)n1NC(=O)CCC(=O)O)CCCC3	nt	nt	nt	i	nt	i
O=c1c(-c2ccc(O)cc2)coc2cc(OC3OC(CO)C(O)C(O)C3O)cc(O)c12 (configuration not stated)	i	i	i	i	i	i
O=C(c1ccc(OCC2CCCO2)cc1)N1CCN(c2ccccc2)CC1 (configuration not stated)	i	i	i	i	i	i
Cc1cc(C(=O)N/N=C/c2ccc[nH]2)n[nH]1	i	i	i	i	i	i
Cc1ccc(C(=O)Nc2c3c(nn2-c2ccccc2)CS(=O)(=O)C3)cc1C	5.8	i	i	i	i	i
c1coc(-c2nnc3sc(-c4cccs4)nn23)c1	i	i	i	55	i	i
Cc1ccccc1-c1ccc(/C=C2/SC(N3CCOCC3)=NC2=O)o1	i	i	i	i	i	5.4
N#C/C(=C(\O)Cc1ccccc1)c1nc2ccccc2[nH]1	i	i	i	50	i	i
SMILES	hcDAF-12 act	DAX1 inh-1	hgDAF-12 ag	AHR activator	ssDAF-12 act	DAX1 inh-2
O=C(Nc1cccc2cccnc12)c1cccnc1	i	i	i	i	i	i
CC(Sc1nnnn1-c1ccccc1)C(=O)NC1CCCC1 (configuration not stated)	i	i	i	i	i	i
CSc1ccc(C2N=C(c3ccccc3)NO2)cc1 (configuration not stated)	nt	nt	nt	58	nt	i
Cc1cc(-n2c(C)cc(C(=O)CSc3[nH]c(=O)cc(C(F)(F)F)c3C#N)c2C)no1	i	i	i	i	i	i
CCOC(=O)NC(=S)Nc1cccc(C)n1	i	i	i	nt	i	i
O=c1cccccc1NN=C1CCCCC1	i	i	10.6	i	i	5.8
O=C1c2ccccc2CC1Sc1nnc(-c2ccncc2)o1 (configuration not stated)	i	i	i	62.5	i	i
S=c1[nH]nc(Nc2cccc(Cl)c2)s1	i	i	i	i	i	i
Cc1coc2cc3oc(=O)c(CCC(=O)NCC(=O)O)c(C)c3cc12	i	i	i	nt	i	6.1
COc1ccccc1NS(=O)(=O)c1ccc(C)c(NC(=O)NCCCl)c1	i	i	i	i	i	4.4
O=C(c1ccccc1)c1cc2cc(Cl)ccc2[nH]1	i	i	i	i	i	i
Cc1ccc(NC(=O)c2cc([N+](=O)[O-])ccc2NCc2cccnc2)cc1	i	i	i	75	i	i
CCCCCC(=O)Nc1ncc2c(n1)CC(c1cccs1)CC2=O (configuration not stated)	i	i	i	i	i	nt
Cn1c(=O)c2nc(-c3ccccc3)c(-c3ccccc3)nc2n(C)c1=O	i	i	i	i	i	4.5
CC1(C)OC(=O)N(CC(=O)Nc2cccc(C(F)(F)F)c2)C1(C)O (configuration not stated)	i	i	i	i	i	i
O=C(Nc1ccc(Cl)c(Cl)c1)c1cccnc1	i	i	i	71	i	6.3
COC(=O)[C@@]12CCCCC3=C1N(CCC3)C(=O)[C@H]2CC(=O)N1CCSCC1	i	i	i	nt	1.5	nt
Cc1ccc(O)c(N=NC2=C(O)CC(C)(C)CC2=O)c1	i	i	i	i	i	i
O=C(CSc1nnc2ccccn12)NNC(=O)c1ccc(F)cc1	i	i	i	i	i	i
COc1ccc(N=c2cc(-c3ccc(OC)cc3)oc3ccccc23)cc1	i	i	i	i	1.0	i
N#Cc1ccccc1OCC(=O)Nc1nnc(C2CC2)s1	i	i	i	64.4	i	i
O=C(Nc1cc(C(F)(F)F)ccc1Cl)c1ccc(NC(=O)C(F)(F)F)cc1	i	i	i	75.1	i	i
CC1(CCc2ccccc2)NC(=O)N(CC(=O)Nc2ccccc2)C1=O (configuration not stated)	i	i	i	i	i	4.7
CCCCc1nc2cc(C(=O)N3CCCCC3C(=O)OC)ccc2o1 (configuration not stated)	i	4.2	12	i	i	i
CCOC(=O)CSC1=NC(=O)/C(=C\c2ccc(Cl)cc2)S1	i	i	i	i	1.3	i
Cc1cc(/C=C2/NC(=O)N(Cc3ccccc3F)C2=O)c(C)n1C(C)C	i	i	i	113.9	i	i
